Assay results as given in PubChem BioAssay (NCATS).
Values joined by “and” are separate entries in the source; they are usually repeats but may differ in a detail not shown here. Identical values can stand only once.

test: qHTS profiling for inhibitors of Plasmodium falciparum (DD2) proliferation (AID 743323); details: lower = more inhibition; at 28.7 µM (top of the series) unless noted
Method in brief: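 SYBR Green fluorescence (ex 485, em 535 nm) of lysed cultures gives parasite DNA content; wells normalized to artemisinin (0.29 uM) and DMSO controls. Infected red cells: 0.3% parasitemia, 2.5% hematocrit, 72 h, 37 C.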

| SMILES | activity, percent of control |
| --- | --- |
| Cc1ccc(NC(=O)c2cccc(C(C)(C)C#N)c2)cc1Nc1ccc2ncn(C)c(=O)c2c1 | 49.3% |
| O=c1ncn2nc(Sc3ccc(F)cc3F)ccc2c1-c1c(Cl)cccc1Cl | 80.3% |
| Cn1cc(-c2ccc3nnc(C(F)(F)c4ccc5ncccc5c4)n3n2)cn1 | 62.2% |
| COCC(=O)NCC=Cc1ccc2ncnc(Nc3ccc(Oc4ccc(C)nc4)c(C)c3)c2c1 | 24.1% |
| O=C(O)[C@@H](c1ccc(OCc2ccc3ccccc3n2)cc1)C1CCCC1 | 96.9% |
| O=C(OCC#CCSc1nnc(-c2ccc3ccccc3c2)o1)c1cc2ccccc2s1 | 105% |
| CCc1ccc(CCOc2ccc(CC3SC(=O)NC3=O)cc2)nc1 (configuration not stated) | 103% |
| COc1ccc2nc(S(=O)Cc3ncc(C)c(OC)c3C)[nH]c2c1 (configuration not stated) | 93.3% and 100% |
| CCC(C)N(C)C(=O)c1cc2ccccc2c(-c2ccccc2Cl)n1 (configuration not stated) | 80.9% |
| O=C(Nc1ccc(F)c(C(F)(F)F)c1)Nc1nnc(-c2ccncc2)s1 | 90% |
| COc1ccc2c3n(c(=NC(=O)c4cccnc4)nc2c1OC)CCN3 | 12.2% |
| O=C(Nc1cccnc1)N1CCC(Cc2cccc(Oc3ccc(C(F)(F)F)cn3)c2)CC1 | 24.9% |
| CCN(CCCO)CCCOc1ccc2c(Nc3cc(CC(=O)Nc4cccc(F)c4)[nH]n3)ncnc2c1 | 1.34% |
| CC(C)C[C@H](NC(=O)[C@@H](O)[C@H](N)Cc1ccccc1)C(=O)O | 6.99% |
| N#CC[C@H](C1CCCC1)n1cc(-c2ncnc3[nH]ccc23)cn1 | 48.8% |
| Cc1ccc2c(c1)C(=O)[C@@]1(O)CCN(c3ccccc3)C1=N2 | 112% |
| N#Cc1ccc(C(c2ccc(C#N)cc2)n2cncn2)cc1 | 86.6% |
